Assay results taken from PubChem BioAssay.
For some of these results: Potency and affinity values are given separately. Activity calls are given as the source filed them. Unless noted, how the calls were made is not given here.

Tests used:
[1] = antimalarial activity against Dd2 strain (AID 2302;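 active means growth inhibition above 50% at the single 2 µM test dose, taken to imply half-maximal potency below 2 µM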;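 further: 0% = DMSO untreated growth and 100% = chloroquine plus artemisinin killed control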); settings: P. falciparum Dd2 in RBCs, LDH growth readout, 72 h; at 2 µM; stronger effect = higher value
[2] = HepG2 cytotoxicity, primary screen, cytotoxicity control for P. falciparum antimalarial project, cell-based, ATP luminescence (AID 2303;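 active means inhibition above 50%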;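 further: 0% = DMSO wells and 100% = digitonin-killed cells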); settings: HepG2 viability, 24-48 h, at 10 µM, stronger effect = higher value
[3] = biological target: L-lactate dehydrogenase (Plasmodium falciparum (isolate CDC / Honduras)) (UniProt Q27743); assay: PfLDH activity inhibition – cell lysate, 3D7 strain, counter-screen for P. falciparum growth inhibition project (AID 2304);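 further: 0% = vehicle and 100% = reference inhibitor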; settings: P. falciparum 3D7 crude extract, LDH APAD/NBT absorbance; at 2 µM; stronger effect = higher value
[4] = inhibition of 3D7 malaria parasite growth – strain 3D7 (AID 2306);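 further: 0% = DMSO wells and 100% = chloroquine plus artemisinin control wells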; settings: P. falciparum 3D7 erythrocytic growth, LDH absorbance, 72 h; at 2 µM; stronger effect = higher value
[5] = biological target: Calcium-dependent protein kinase 1 (Plasmodium falciparum (isolate 3D7)) (UniProt P62344); assay: PfCDPK1 kinase inhibitors, biochemical, TCAMS library (AID 1159585; cut-off not given, nearly all actives have IC50 up to about 0.98 µM;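 further: inhibitors leave more ATP so luminescence rises with inhibition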); settings: recombinant PfCDPK1, Kinase-Glo ATP depletion luminescence
[6] = biological target: Plasmodium falciparum protein kinase 6 (PK6, PF3D7_1337100) (UniProt Q8IDW1); assay: PfPK6 kinase inhibitors, biochemical, TCAMS library (AID 1159586); settings: recombinant PfPK6, Kinase-Glo ATP depletion luminescence
[7] = biological target: Protein kinase 7 (PK7), Plasmodium falciparum 3D7 (PF3D7_0213400) (UniProt Q7YTF7); assay: inhibition of Plasmodium PK7 catalytic activity – biochemical, TCAMS antimalarial set, Kinase-Glo luminescence (AID 1159587); settings: recombinant PfPK7, Kinase-Glo ATP depletion luminescence
[8] = biological target: Calcium-dependent protein kinase 4 (Plasmodium falciparum (isolate 3D7)) (UniProt Q8IBS5); assay: PfCDPK4 kinase inhibitors, biochemical, TCAMS library (AID 1159588; cut-off not given, nearly all actives have IC50 up to about 0.91 µM); settings: recombinant PfCDPK4, Kinase-Glo ATP depletion luminescence
Calcium-dependent protein kinase 4 (Plasmodium falciparum (isolate 3D7)), sequence (Q8IBS5 whole entry, looked up): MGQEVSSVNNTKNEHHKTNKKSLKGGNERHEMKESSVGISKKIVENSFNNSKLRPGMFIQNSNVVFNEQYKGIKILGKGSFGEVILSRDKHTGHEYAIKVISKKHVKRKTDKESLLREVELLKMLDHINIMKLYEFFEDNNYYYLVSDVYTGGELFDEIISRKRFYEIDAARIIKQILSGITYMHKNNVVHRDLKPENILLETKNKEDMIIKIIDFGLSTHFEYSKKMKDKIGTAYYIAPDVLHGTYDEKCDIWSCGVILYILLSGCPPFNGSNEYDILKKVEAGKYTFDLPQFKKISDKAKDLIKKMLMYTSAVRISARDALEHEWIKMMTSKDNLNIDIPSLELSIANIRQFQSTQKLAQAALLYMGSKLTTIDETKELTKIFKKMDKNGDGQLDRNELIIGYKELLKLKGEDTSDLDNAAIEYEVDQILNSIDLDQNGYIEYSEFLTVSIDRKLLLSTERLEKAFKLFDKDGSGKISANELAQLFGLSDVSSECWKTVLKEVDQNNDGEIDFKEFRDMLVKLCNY

L-lactate dehydrogenase (Plasmodium falciparum (isolate CDC / Honduras)), sequence (Q27743 whole entry, looked up): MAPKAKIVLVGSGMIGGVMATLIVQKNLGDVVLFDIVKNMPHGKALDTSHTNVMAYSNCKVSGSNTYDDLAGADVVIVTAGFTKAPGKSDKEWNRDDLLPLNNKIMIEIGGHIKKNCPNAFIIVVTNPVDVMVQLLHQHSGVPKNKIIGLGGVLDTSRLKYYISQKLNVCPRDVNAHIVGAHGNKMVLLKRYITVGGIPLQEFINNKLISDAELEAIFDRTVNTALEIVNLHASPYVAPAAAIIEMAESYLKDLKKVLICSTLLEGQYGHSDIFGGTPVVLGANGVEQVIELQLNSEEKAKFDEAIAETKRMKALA
Calcium-dependent protein kinase 1 (Plasmodium falciparum (isolate 3D7)), sequence (P62344 whole entry, looked up): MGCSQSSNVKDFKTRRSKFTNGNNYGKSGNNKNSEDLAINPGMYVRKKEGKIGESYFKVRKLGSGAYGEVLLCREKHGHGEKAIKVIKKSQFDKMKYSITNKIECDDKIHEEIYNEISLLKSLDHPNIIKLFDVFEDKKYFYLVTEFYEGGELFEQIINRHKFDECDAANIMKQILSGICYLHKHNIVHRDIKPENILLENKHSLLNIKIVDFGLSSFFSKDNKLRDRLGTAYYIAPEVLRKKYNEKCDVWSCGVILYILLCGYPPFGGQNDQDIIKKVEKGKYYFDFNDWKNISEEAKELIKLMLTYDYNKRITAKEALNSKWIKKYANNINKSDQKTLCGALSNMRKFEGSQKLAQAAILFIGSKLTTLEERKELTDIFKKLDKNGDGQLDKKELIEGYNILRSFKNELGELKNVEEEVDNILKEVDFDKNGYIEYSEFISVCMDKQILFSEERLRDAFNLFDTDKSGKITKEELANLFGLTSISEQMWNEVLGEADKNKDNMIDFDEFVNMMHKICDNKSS
Plasmodium falciparum protein kinase 6 (PK6, PF3D7_1337100), sequence (Q8IDW1 1-305): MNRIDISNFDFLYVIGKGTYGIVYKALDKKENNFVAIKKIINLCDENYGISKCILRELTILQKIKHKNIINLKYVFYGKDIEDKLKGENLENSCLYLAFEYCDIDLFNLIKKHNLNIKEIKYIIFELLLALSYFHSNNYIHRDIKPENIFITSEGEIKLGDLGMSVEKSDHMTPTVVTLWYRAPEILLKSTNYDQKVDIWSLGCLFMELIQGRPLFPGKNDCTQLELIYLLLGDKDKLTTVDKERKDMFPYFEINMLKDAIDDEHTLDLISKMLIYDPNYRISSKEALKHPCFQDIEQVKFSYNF
Protein kinase 7 (PK7), Plasmodium falciparum 3D7 (PF3D7_0213400), sequence (Q7YTF7 1-343): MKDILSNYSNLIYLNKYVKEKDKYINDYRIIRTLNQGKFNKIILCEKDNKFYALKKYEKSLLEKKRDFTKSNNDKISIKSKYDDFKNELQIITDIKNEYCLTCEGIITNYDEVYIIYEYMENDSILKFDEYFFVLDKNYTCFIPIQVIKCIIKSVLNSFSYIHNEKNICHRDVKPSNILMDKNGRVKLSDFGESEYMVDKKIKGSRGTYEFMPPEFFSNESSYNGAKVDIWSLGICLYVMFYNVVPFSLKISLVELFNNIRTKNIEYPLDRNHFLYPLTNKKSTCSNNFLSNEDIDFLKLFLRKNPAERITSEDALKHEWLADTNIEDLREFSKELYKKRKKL

c1ccc2c(c1)CN(Cc1ccsc1)CC1(CCN(Cc3c[nH]c4cnccc34)CC1)O2
inactive: inhibition [2] 38% | inhibition [3] -2% | outcome [5] | outcome [6] | outcome [7] | outcome [8]
active: growth inhibition [1] 75% | growth inhibition [4] 87%

CN1CCC(Oc2ccc(CN3CC[C@H](NC(=O)c4ccc(F)c(F)c4)C3)c3ccccc23)C1 (stereo not given in full)
active: growth inhibition [4] 91%
inactive: growth inhibition [1] 27% | inhibition [2] 20% | inhibition [3] 2% | outcome [5] | outcome [6] | outcome [7] | outcome [8]

OC1CCCN(Cc2ccc(-c3ccc(-c4nc5ccccc5[nH]4)cc3)cc2)C1 (stereo not given)
active: growth inhibition [1] 77% | growth inhibition [4] 100%
inactive: inhibition [2] 46% | inhibition [3] -4% | outcome [5] | outcome [6] | outcome [7] | outcome [8]

O=C(Nc1nc(-c2cc(F)ccc2F)cs1)c1cncc(Br)c1
active: growth inhibition [4] 85%
inactive: growth inhibition [1] 3% | inhibition [2] 16% | inhibition [3] -4% | outcome [5] | outcome [6] | outcome [7] | outcome [8]

COc1ccc2nccc([C@@H](O)CN3CCC(NC(=O)C(c4cc5ccccc5o4)N4CCN(c5ccc(F)cc5)CC4)CC3)c2c1 (stereo not given in full)
active: growth inhibition [1] 98% | growth inhibition [4] 100%
inactive: inhibition [2] 15% | inhibition [3] -1% | outcome [5] | outcome [6] | outcome [7] | outcome [8]

COc1nc2c(N3CCN(CCNCc4ccc5c(n4)NC(=O)CS5)CC3)ccnc2cc1F
active: growth inhibition [1] 96% | growth inhibition [4] 101%
inactive: inhibition [2] 18% | inhibition [3] -6% | outcome [5] | outcome [6] | outcome [7] | outcome [8]

O=C(/C=C/c1ccc(Cl)c(Cl)c1)NCCCCCN1CCC(CCNC(=O)Cc2ccc(Cl)cc2)CC1
active: growth inhibition [4] 83%
inactive: growth inhibition [1] 0% | inhibition [2] 45% | inhibition [3] -8% | outcome [5] | outcome [6] | outcome [7] | outcome [8]

O=C(CN1CCN(C(C(=O)Nc2cc(C(F)(F)F)ccc2Cl)c2ccccc2)CC1)NC1CC1 (stereo not given)
active: growth inhibition [1] 93% | growth inhibition [4] 95%
inactive: inhibition [2] -6% | inhibition [3] -3% | outcome [5] | outcome [6] | outcome [7] | outcome [8]

COc1cccc(CC(=O)N2CCC(n3c(C)nc4ccc(C)cc43)CC2)c1
inactive: inhibition [2] 1% | inhibition [3] -2% | outcome [5] | outcome [6] | outcome [7] | outcome [8]
active: growth inhibition [1] 99% | growth inhibition [4] 100%

O=C(NC1CCC(N2CCC(Cc3ccc(F)cc3)CC2)CC1)c1cc2ccccc2[nH]1 (stereo not given)
inactive: growth inhibition [1] 39% | inhibition [3] -2% | outcome [5] | outcome [6] | outcome [7] | outcome [8]
active: inhibition [2] 60% | growth inhibition [4] 98%

Cc1ccn2cc(-c3ccc(NC(=O)c4ccc(Br)o4)cc3)nc2c1
active: inhibition [2] 100% | growth inhibition [4] 98%
inactive: growth inhibition [1] 41% | inhibition [3] -3% | outcome [5] | outcome [6] | outcome [7] | outcome [8]

CCC1(CC)N=C(N)N=C(N)C1c1ccc(Cl)c(Cl)c1 (stereo not given)
active: growth inhibition [4] 98%
inactive: growth inhibition [1] 20% | inhibition [2] -16% | inhibition [3] 7% | outcome [5] | outcome [6] | outcome [7] | outcome [8]

COc1ccc(OCC(=O)Nc2cc(-c3nc4ccccc4[nH]3)ccc2Cl)cc1
inactive: growth inhibition [1] 33% | inhibition [2] 18% | inhibition [3] -4% | outcome [5] | outcome [6] | outcome [7] | outcome [8]
active: growth inhibition [4] 94%

Fc1ccc(C=NNc2ccnc3ccccc23)cc1
active: growth inhibition [1] 101% | growth inhibition [4] 101%
inactive: inhibition [2] 21% | inhibition [3] 4% | outcome [5] | outcome [6] | outcome [7] | outcome [8]

CN(C)CCCOc1cccc(NC(=O)Nc2ccc(Cl)c(Cl)c2)c1
active: growth inhibition [4] 90%
inactive: growth inhibition [1] 8% | inhibition [2] 6% | inhibition [3] -1% | outcome [5] | outcome [6] | outcome [7] | outcome [8]

Cc1cccc2[nH]c(-c3cccc(-c4cccc(CNCC5CCCO5)c4)c3)nc12 (stereo not given)
inactive: inhibition [2] 26% | inhibition [3] -3% | outcome [5] | outcome [6] | outcome [7] | outcome [8]
active: growth inhibition [1] 99% | growth inhibition [4] 101%

Fc1cccc(Nc2nc(NCc3ccc(Cl)c(Cl)c3)nc(Nc3cccc(F)c3)n2)c1
active: growth inhibition [4] 99%
inactive: growth inhibition [1] 7% | inhibition [2] -5% | inhibition [3] 3% | outcome [5] | outcome [6] | outcome [7] | outcome [8]

O=C(Nc1ccccc1)N(Cc1cccc(-c2ccc(CNC3CCCC3)cc2)c1)C1CCN(Cc2ccccc2)CC1
inactive: inhibition [3] 8% | outcome [5] | outcome [6] | outcome [7] | outcome [8]
active: growth inhibition [1] 96% | inhibition [2] 100% | growth inhibition [4] 101%

CC1CCN(CCNC(=O)c2ccc3c(=O)n(Cc4ccc(Cl)cc4)c(=S)[nH]c3c2)CC1
inactive: inhibition [2] 6% | inhibition [3] 4% | outcome [5] | outcome [6] | outcome [7] | outcome [8]
active: growth inhibition [1] 75% | growth inhibition [4] 101%

O=C(C=Cc1ccc(Cl)c(Cl)c1)NCCCCCN1CCC(CCCNS(=O)(=O)c2ccc(Br)cc2)CC1
inactive: growth inhibition [1] 25% | inhibition [3] -5% | outcome [5] | outcome [6] | outcome [7] | outcome [8]
active: inhibition [2] 74% | growth inhibition [4] 93%
